ALOX12 inhib: inhibitors of human 12-lipoxygenase (ALOX12) | P18054 | purified 12-hLO, xylenol orange hydroperoxide absorbance | Potency, µM (doses to about 57.1 µM), for the others: at the highest dose activity change, negative = inhibition, actives largely listed as inhibitors | 150,000 compounds, 0.12% hits; also: potency is read from the fitted curve at half-maximal effect; nearly all actives have a fitted effect of over 55% in size
Target sequence (P18054 whole entry, looked up): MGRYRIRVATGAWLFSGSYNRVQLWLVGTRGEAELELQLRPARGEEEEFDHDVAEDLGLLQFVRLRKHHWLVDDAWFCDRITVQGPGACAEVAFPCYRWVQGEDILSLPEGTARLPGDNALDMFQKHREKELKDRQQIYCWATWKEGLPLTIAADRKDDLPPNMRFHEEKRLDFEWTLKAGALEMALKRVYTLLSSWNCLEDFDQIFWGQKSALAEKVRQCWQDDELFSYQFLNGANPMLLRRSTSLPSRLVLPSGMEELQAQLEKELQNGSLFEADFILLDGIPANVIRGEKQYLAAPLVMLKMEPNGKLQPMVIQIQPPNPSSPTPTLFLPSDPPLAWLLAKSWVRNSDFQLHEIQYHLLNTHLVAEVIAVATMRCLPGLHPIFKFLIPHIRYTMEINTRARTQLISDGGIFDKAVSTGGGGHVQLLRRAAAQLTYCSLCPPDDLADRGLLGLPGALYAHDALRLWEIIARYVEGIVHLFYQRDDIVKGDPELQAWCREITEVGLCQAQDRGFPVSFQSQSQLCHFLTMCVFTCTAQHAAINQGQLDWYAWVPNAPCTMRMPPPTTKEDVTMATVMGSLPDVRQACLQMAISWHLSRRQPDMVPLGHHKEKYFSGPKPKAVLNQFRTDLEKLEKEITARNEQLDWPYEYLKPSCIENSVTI
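Xylenol orange chromogenic assay: hydroperoxide from 12hLO oxidises Fe(II), giving red-shifted Fe(III)-XO absorbance. Conditions: 150 nM enzyme, 40 uM arachidonic acid, 25 mM Hepes pH 7.0, 0.01% Triton X-100, 30 min, room temperature.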
IMPase cell inh: IMPase inhibition in cells | CHO-M1 cells, IP1 accumulation, HTRF TR-FRET ratio | P97697 | 120,000 tested, under 10 active | AID 901 | inhibition (IP1 accumulation), % at 46.1 µM; active = well fitted curve in the direction sought with a large enough effect in the signal ratio, not every such curve was filed as active; inconclusive = small, poorly fitted or top-dose-only effect, or a change in a side signal; inactive = no such curve, though single readings can be large or run the other way; the % refers to the signal ratio;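 also: cells stimulated with carbachol in lithium chloride buffer; plate controls were DMSO basal wells for no effect and reference inhibitor wells for full effect; higher means more IMPase inhibition seen as more IP1 and lower FRET ratio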
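CHO-M1 cells (CHO stably expressing M1 receptor), compound up to 46 uM final, stimulated with carbachol (50 uM as added) in buffer with 50mM LiCl, pH 7.4, 30 min at 37C. Cytosolic IP1 read by TR-FRET; AC50 from Hill fits.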
ALOX15B inhib: blocks human 15-lipoxygenase 2 activity; O15296; purified 15hLO-2, xylenol orange hydroperoxide absorbance; Potency, µM (doses to about 57.1 µM), without a hit: at the highest dose activity change, negative = inhibition, actives largely listed as inhibitors; 110,000 compounds, 0.56% hits; also: potency is read from the fitted curve at half-maximal effect; nearly all actives have a fitted effect of over 60% in size
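Screening format was qHTS against 50 nM purified 15hLO-2 in Hepes pH 7.5 with detergent. Activity follows hydroperoxide formation from 45 uM arachidonic acid, measured as 573:405 nm absorbance ratio of the ferric-xylenol orange complex.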
IMPase Li cell: cell-permeable IMPase inhibitors with lithium potentiation. CHO-M1 cells, IP1 TR-FRET (IP-One), carbachol + lithium. Potency, µM (titrated, usually from 59.4 µM), inactives show top-dose activity, negative = IMPase inhibition, usual class: inhibitors. 210,000 compounds, 0.35% hits;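 also: IP1 builds up when IMPase is blocked and the TR-FRET signal falls; potency is read from the fitted curve at half-maximal effect; plate controls were basal vehicle for no effect and high inhibitor control for full effect; nearly all actives have a fitted effect of over 50% in size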
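Steps: plate 2000 CHO-M1 cells per well and culture 16–30 h; add compound and lithium; incubate 30 min, 37C; add d2-IP1 tracer and Eu cryptate anti-IP1 antibody in lysis buffer; read after 10 min at room temperature.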
PNC inhibitor: blocks assembly of the perinucleolar compartment | activity change (PNC), negative = inhibition, % at 10 µM | 140,000 compounds, 3.1% hits | PC3M PTB-GFP, PNC prevalence imaging, 16 h; active compounds read low;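 active = readout at or below -70, meaning at least 70% loss of cells showing the perinucleolar compartment, a nuclear body marking cancer cells; inconclusive = readout between -30 and a set limit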;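 also: plate controls were DMSO wells for no effect and camptothecin positive control wells for full effect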
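PC3M cells stably expressing PTB-GFP, 750–1000 cells/well, treated 16 h at 37 °C with compound (23 nl of library stock), in duplicate. After paraformaldehyde fixation and Hoechst stain, imaged at 20x; PNC prevalence scored by image analysis.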
HPGD inh: inhibitors of human 15-hydroxyprostaglandin dehydrogenase (HPGD). P15428. purified HPGD, NADH fluorescence kinetic, PGE2 substrate. Potency, µM, inactives show at the top dose activity change, negative = inhibition, actives largely listed as inhibitors. 150,000 compounds, 4.3% hits. AID 894; active = well fitted inhibition curve with a large enough effect, not every such curve was filed as active; inconclusive = small, poorly fitted or top-dose-only effect, or another doubt; inactive = no such curve, though single readings can be large or run the other way; also: potency is read from the fitted curve at half-maximal effect
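NADH formation kinetics: reaction with 30 uM PGE2 and 1 mM NAD+ (final), 20 nM enzyme, Tris-HCl pH 8 with Tween 20, after 15 min compound preincubation at room temperature. Fluorescence change, last versus first of five reads.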
* = called active by the depositor; ? = inconclusive; / = no result given; ! = a repeat was not active; [ ] = dose if it differs, or a comment. This is a sample that favours compounds with a hit; in the whole collection about 5.3% have one here. Unless noted, calls follow the shape of the dose curve; as a rule, active = well fitted curve in the direction sought with a large enough effect; inconclusive = small, poorly fitted or top-dose-only effect, or another doubt; inactive = no such curve, though single readings can be large; an effect the other way counts as inactive or inconclusive. Unless noted, % is scaled to controls: 0 for no effect and ±100 for the full control effect.

SMILES | ALOX12 inhib | IMPase cell inh | ALOX15B inhib | IMPase Li cell | PNC inhibitor | HPGD inh
CC(C)Cn1c(/C=C/c2ccco2)nc2ccccc21 | -5% | / | / | 8% | 6 | ?
CCOC(=O)c1sc(NC(=O)c2cc(-c3ccc(C)cc3)nc3ccccc23)c(C#N)c1C | -3% | 6 | 1% | 25%[38.3 µM] | 51 | 22µM*
O=S(=O)(c1ccccc1F)N(Cc1ccco1)Cc1nnc(-c2ccccc2Br)o1 | -7% | 1 | -12% | 14%[38.3 µM] | -4 | 25µM*
CC(C)(C)NC(=S)Nc1ccc(Nc2ccccc2)cc1 | ? | 5 | 16µM* | 6%[38.3 µM] | 54 | ?
O=C1NC(=O)C(=C2CCCCCC2)S1 | -2% | / | / | 0% | -105* | ?
COc1ccccc1C(=O)NC1(C(F)(F)F)C(=O)NC(C)=C1C#N (stereo not drawn) | / | -21 | / | / | / | /
CCOC(=O)c1nn(-c2ccccc2C)c(=O)c2c(N)scc12 | / | / | / | -2% | / | /
COCCOC(=O)c1c(C)oc2ccc(OC(=O)c3cccs3)cc12 | 2% | -11 | 9% | -13%[38.3 µM] | -139* | -13%
CN1CCN(c2ncc3ncc(=O)n(Cc4cccs4)c3n2)CC1 | 2% | / | 5% | 43% | / | ?
C=CCn1c(SCC(=O)NCC)nnc1-c1cc2c(s1)CCC(CC)C2 (stereo not drawn) | 4% | / | / | 7% | ? | -12%
C/C=C/c1c(F)c(F)c(Oc2ccc(C(=O)O)cc2)c(F)c1F | 5% | -2 | -6% | 29%[38.3 µM] | -84* | ?
Cc1cc(C)cc(Oc2coc3cc(OCC(=O)NC4CCCCC4)ccc3c2=O)c1 | / | -3 | / | / | / | /
COC(=O)[C@@]1(Cc2ccc(OC)cc2)[C@H]2c3cc(C(=O)N(C)C)n(Cc4ccc(C)c(F)c4F)c3C[C@H]2CN1C(=O)c1ccccc1 | -9% | / | 6% | 16% | / | -17%
CCOc1ccc(CNc2ccc(S(N)(=O)=O)cc2)cc1 | / | / | / | 4% | / | /
COCCN(CCOC)c1cc(C)c(C#N)c2nc3ccccc3n12 | -2% | -3 | -1% | -3%[38.3 µM] | -95* | ?
N#CC1=C(N)NC(SCC(=O)O)=C(C#N)C12CCCC2 | -9% | -8 | -1% | -15%[38.3 µM] | 40 | 13µM*
CCOc1cccc(C(=O)NC(=S)Nc2ccc(Cl)cc2C(=O)O)c1 | / | / | / | -18% | / | /
CC(C)(C)C1CCc2c(sc(NC(=O)C3c4ccccc4Oc4ccccc43)c2C(N)=O)C1 (stereo not drawn) | / | -11 | / | / | / | /
O=C(NC(=S)Nc1ccc(Cc2ccncc2)cc1)c1ccc(F)cc1 | / | / | / | 20% | / | /
CCCOCC(C)O (stereo not drawn) | -3% | / | -3% | -9% | / | 0%
CCCCC/C=C\C/C=C\C/C=C\C/C=C\CCCCCC(=O)NCCCC(=O)O | 3% | / | / | 4% | / | -4%
O=[N+]([O-])c1ccc(Oc2ccc(/C=N/O)cc2)nc1 | / | / | / | -2% | / | /
Cc1ccc(/C(C#N)=C\c2ccc(N3CCOCC3)o2)cc1 | -24% | 4 | 13µM* | 25% | -26 | ?
CCOC(=O)c1c(-c2ccc(-c3ccccc3)cc2)csc1NC(=O)C1C2CCC(O2)C1C(=O)O (stereo not drawn) | -6% | 4 | 20µM* | 14%[38.3 µM] | -17 | 14µM*
CC1=C(C)/C(=N\OS(=O)(=O)c2ccc(C)cc2)C=CC1=O | 2% | / | / | 25% | ? | -10%
SMILES | ALOX12 inhib | IMPase cell inh | ALOX15B inhib | IMPase Li cell | PNC inhibitor | HPGD inh
CCOC(=O)c1c(NC(=O)c2ccc(N3C(=O)[C@@H]4[C@H](C3=O)[C@H]3C=C[C@@H]4C3)cc2)sc2c1CC(C)CC2 (stereo partly drawn) | 2% | / | / | -1% | -125* | ?
O=C1C(SCCO)=C(SCCO)C(=O)c2ccccc21 | ? | 36 | ? | 64% | / | 2.8µM*!
Cc1ccsc1/C=N/n1c(COc2ccccc2)n[nH]c1=S | 0% | -3 | / | 0% | -17 | 14µM*
COCCNc1ncnc2ccc(-c3cccc(OC)c3)cc12 | / | / | 41% | 22% | / | /
Cc1cccc(/C=N\NC(=O)c2csnn2)c1 | -3% | 8 | -1% | 8%[38.3 µM] | 16 | 3.2µM*
COc1ccccc1CNC(=O)Nc1cccs1 | -8% | -1 | ? | 16%[38.3 µM] | -28 | 22µM*
COc1ccc(-c2cc(=O)oc3cc(OCC(=O)c4cccc([N+](=O)[O-])c4)ccc23)cc1 | 0% | / | / | -2% | ? | 2.8µM*
COc1cc(Cl)c(C)cc1NC(=O)CSc1ccc(C)cc1 | 3% | 7 | -4% | 37%[38.3 µM] | 16 | -13%
O=Cc1ccc(Sc2nnc(-c3ccccc3)o2)c([N+](=O)[O-])c1 | -9% | -15 | -16% | -1%[38.3 µM] | -25 | 14µM*
CCOC(=O)C1=C(O)/C(=C\c2ccc(CNC(=O)C(=O)Nc3ccccc3)o2)N=C1C | -18% | 14 | ? | 72%[38.3 µM] | ? | 32µM*
COc1ccccc1-c1nn2c(-c3ccccc3Cl)nnc2s1 | -1% | -4 | -4% | 3%[38.3 µM] | -25 | -11%
Cn1c(SCC(=O)NCc2ccco2)nnc1-c1ccc(S(=O)(=O)N2CCOCC2)cc1 | -5% | -1 | 8% | -6%[38.3 µM] | -100* | -2%
On1nnc2cc(C(F)(F)F)ccc21 | / | / | / | -3% | / | /
COc1ccc(C=O)cc1COc1c(F)c(F)cc(F)c1F | -4% | -6 | 9% | 20%[38.3 µM] | 22 | -14%
O=C(NC(Cc1c[nH]c2ccccc12)C(=O)Nc1ccc(F)c([N+](=O)[O-])c1)c1cccs1 (stereo not drawn) | -9% | 15 | / | 11% | -119* | -3%
Cc1ccc(NC(=O)/C(=C/c2cccc(Br)c2)NC(=O)c2ccco2)cc1 | -3% | / | / | 0% | -20 | -14%
C=C1c2cccc(O)c2C(O)=C2C(=O)[C@]3(O)C(O)=C(C(N)=O)C(=O)C(N(C)C)C3C(O)C12 (stereo partly drawn) | -5% | / | -2% | 17% | / | 16µM*
Cc1ccc(NC(=O)c2cn(CCC#N)nc2-c2cccs2)c([N+](=O)[O-])c1 | -8% | -11 | / | 7% | -112* | -23%
CC(C)c1ccccc1NC(=S)NCc1ccncc1 | / | / | / | -3% | / | /
O=C(Cc1sc(-c2ccccc2)nc1-c1ccccc1)Nc1ccccc1 | -3% | 9 | -1% | 34%[38.3 µM] | ? | -18%
COC(=O)N1[C@H](C)C=C[C@]1(Cc1ccccc1)C(=O)NCc1ccc(N(C)C)cc1 | 0% | / | 15% | -2% | / | -14%
Cc1cccc(C)c1NC(=O)COC(=O)C1Cc2ccccc2CN1C(=O)c1ccccc1 (stereo not drawn) | -5% | / | / | 10% | ? | -4%
CC(C)(c1ccccc1)c1ccc(OCCn2cnc3ccccc3c2=O)cc1 | -5% | 12 | 17% | 60%[38.3 µM] | -3 | -19%
CC1CCc2c(sc(NC(=O)CCCOc3ccc(C(C)(C)C)cc3)c2C(N)=O)C1 (stereo not drawn) | / | 2 | / | / | / | /
CCOc1c(Br)cc(C2CC(=O)Nc3cc4c(cc32)OCO4)cc1OC (stereo not drawn) | / | 6 | / | / | / | /

Assay outcomes (PubChem)
